About 83,000 compounds went through this panel and 20% of them were active in at least one assay; those are over-represented in the sample as a whole.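 Activity criterion: percent growth below 10, measured after cells in 96-well plates were exposed to a single compound concentration for 48 hours.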 Active and inactive are the calls of the source.
Assays:
Test in all cases: NCI-60 one-dose screen, 48 h (100 = growth as untreated, 0 = no growth, -100 = all killed)
Conditions in all cases: 10 µM unless noted
HCT-15 colon = test system: HCT-15 colon
HT29 colon = test system: HT29 colon
SNB-75 CNS = test system: SNB-75 CNS
SNB-19 CNS = test system: SNB-19 CNS
U251 CNS = test system: U251 CNS
PC-3 prostate = test system: PC-3 prostate
SK-MEL-5 melanoma = test system: SK-MEL-5 melanoma
UACC-62 melanoma = test system: UACC-62 melanoma
LOX IMVI melanoma = test system: LOX IMVI melanoma
SK-MEL-28 melanoma = test system: SK-MEL-28 melanoma

Measured: growth

O=C1NC(=O)C(Cc2ccc(OCc3ccc(-c4ccc(Cl)cc4Cl)cc3)cc2)S1 (stereo not given)
active: SK-MEL-5 melanoma -28.4%
inactive: HCT-15 colon 39.5% | HT29 colon 86.3% | SNB-75 CNS 59.1% | SNB-19 CNS 73.8% | U251 CNS 57.6% | PC-3 prostate 32.2% | UACC-62 melanoma 41.9% | LOX IMVI melanoma 37.1% | SK-MEL-28 melanoma 65.3%

CCN1C(=O)N(CC)C2C1NN=c1s/c(=C\c3ccccc3F)c(=O)n12 (stereo not given)
inactive: SNB-75 CNS 10.8% | SNB-19 CNS 31% | PC-3 prostate 25.1% | UACC-62 melanoma 34.4% | LOX IMVI melanoma 15.8% | SK-MEL-28 melanoma 61.2%
active: HCT-15 colon 8.45% | HT29 colon 1.76% | U251 CNS 1.71% | SK-MEL-5 melanoma -21.1%

O=C(Nc1cccc2ccccc12)NC1CC1
inactive: HCT-15 colon 112% | HT29 colon 114% | SNB-75 CNS 83.6% | SNB-19 CNS 107% | U251 CNS 101% | PC-3 prostate 97.4% | SK-MEL-5 melanoma 103% | UACC-62 melanoma 99.8% | LOX IMVI melanoma 101% | SK-MEL-28 melanoma 105%

O=[N+]([O-])c1ccc(O)cc1Br
inactive: HCT-15 colon 101% | HT29 colon 92.6% | SNB-75 CNS 92.7% | SNB-19 CNS 98.6% | U251 CNS 103% | PC-3 prostate 88.8% | SK-MEL-5 melanoma 93.3% | UACC-62 melanoma 105% | LOX IMVI melanoma 95.4% | SK-MEL-28 melanoma 109%

Nc1c(C(=O)Nc2ccccc2F)sc2nc3c(cc12)CCCC3
inactive: HCT-15 colon 28.7% | HT29 colon 11.3% | SNB-75 CNS 37.5% | SNB-19 CNS 33.7% | U251 CNS 26.7% | PC-3 prostate 27.7% | SK-MEL-5 melanoma 15.5% | UACC-62 melanoma 26.7% | LOX IMVI melanoma 40.5% | SK-MEL-28 melanoma 73.7%

CC(=O)N1N=C(c2ccc(C(F)(F)F)c(F)c2)CC1c1[nH]c(C)c(C(=O)NCC(F)(F)F)c1C (stereo not given)
inactive: HCT-15 colon 95.3% | HT29 colon 78.5% | SNB-19 CNS 47.9% | U251 CNS 78.8% | PC-3 prostate 70.8% | SK-MEL-5 melanoma 81.7% | UACC-62 melanoma 87.7% | LOX IMVI melanoma 71.5% | SK-MEL-28 melanoma 69.8%
active: SNB-75 CNS -8.37%

CCO/C=N/C1=C(C#N)C(c2ccc(Cl)cc2)c2sc3c(F)cccc3c2O1 (stereo not given)
inactive: HCT-15 colon 35.7% | HT29 colon 89.5% | SNB-75 CNS 42.6% | SNB-19 CNS 51.2% | U251 CNS 45.7% | PC-3 prostate 67.1% | SK-MEL-5 melanoma 64.9% | UACC-62 melanoma 35.9% | LOX IMVI melanoma 51.8% | SK-MEL-28 melanoma 73.6%

Fc1ccc(CNc2c3ccccc3nc3ccccc23)c(F)c1
inactive: HCT-15 colon 28.7% | HT29 colon 21.8% | SNB-75 CNS 81.1% | SNB-19 CNS 41.5% | U251 CNS 44.1% | PC-3 prostate 68.9% | SK-MEL-5 melanoma 69.4% | UACC-62 melanoma 59.1% | LOX IMVI melanoma 21.5% | SK-MEL-28 melanoma 90.4%

CCCCCC(/C=N\NC(=S)N/N=C/C(=C/c1ccccc1)CCCCC)=C\c1ccccc1
inactive: HCT-15 colon 45.4% | HT29 colon 105% | SNB-75 CNS 102% | SNB-19 CNS 56.8% | U251 CNS 55.3% | PC-3 prostate 46.1% | SK-MEL-5 melanoma 68.2% | UACC-62 melanoma 56.8% | LOX IMVI melanoma 60.8% | SK-MEL-28 melanoma 93.7%

C#CCOc1ccc2ncnc(Nc3ccc(NC(=O)C=C)cc3)c2c1
inactive: SNB-75 CNS 70% | SNB-19 CNS 17.6% | SK-MEL-5 melanoma 13.1%
active: HCT-15 colon -14.8% | HT29 colon -34.9% | U251 CNS -22.9% | PC-3 prostate 3.24% | UACC-62 melanoma -68.7% | LOX IMVI melanoma -82.6% | SK-MEL-28 melanoma 2.36%

O=C1Nc2ccccc2/C1=C/c1cccn1CCCCn1c2ccccc2c(=O)c2ccccc21
inactive: HCT-15 colon 31.7% | HT29 colon 89.1% | SNB-75 CNS 78% | SNB-19 CNS 98.4% | U251 CNS 95.1% | PC-3 prostate 55.1% | SK-MEL-5 melanoma 38.6% | UACC-62 melanoma 51.8% | LOX IMVI melanoma 82.5% | SK-MEL-28 melanoma 105%

COc1ccc2c(c1)CC[C@H](O)/C2=C/c1cc(OC)c(OC)c(OC)c1
inactive: HCT-15 colon 13.9% | SNB-75 CNS 19.1% | SNB-19 CNS 38.3% | U251 CNS 13.3% | PC-3 prostate 17.8% | UACC-62 melanoma 31.8% | LOX IMVI melanoma 18.2% | SK-MEL-28 melanoma 61.5%
active: HT29 colon 0.825% | SK-MEL-5 melanoma -40%

CN1C(=O)/C(=C\c2nc([P+](c3ccccc3)(c3ccccc3)c3ccccc3)c(N3CCOCC3)o2)SC1=S
inactive: HCT-15 colon 91.3% | HT29 colon 98.3% | SNB-75 CNS 92.1% | SNB-19 CNS 12.5% | U251 CNS 66.2% | PC-3 prostate 46.1% | SK-MEL-5 melanoma 78.4% | LOX IMVI melanoma 86.1% | SK-MEL-28 melanoma 11%
active: UACC-62 melanoma -3.31%

CCSc1nc2scc(C)c2c(=O)[nH]1
inactive: HCT-15 colon 104% | HT29 colon 105% | SNB-75 CNS 90.2% | SNB-19 CNS 96.5% | U251 CNS 97.1% | PC-3 prostate 98.7% | SK-MEL-5 melanoma 99.9% | UACC-62 melanoma 94.1% | LOX IMVI melanoma 99.7% | SK-MEL-28 melanoma 105%

Cc1cc(C(=O)Nc2ncc(Cc3cccc(C(F)(F)F)c3)s2)c2ccccc2n1
inactive: HCT-15 colon 17.3% | SNB-75 CNS 18.1% | SNB-19 CNS 44.7% | U251 CNS 18.5% | PC-3 prostate 26.7% | LOX IMVI melanoma 12.6% | SK-MEL-28 melanoma 40.4%
active: HT29 colon 8.85% | SK-MEL-5 melanoma 0.694% | UACC-62 melanoma 9.95%

CCC(=C(c1ccc(OCCN2CCCCC2)cc1)c1ccc(OCCN2CCCCC2)cc1)c1ccc(Cl)cc1
active: HCT-15 colon -84.9% | HT29 colon -74.6% | SNB-75 CNS -96.4% | SNB-19 CNS -94.5% | U251 CNS -82.2% | PC-3 prostate -81.2% | SK-MEL-5 melanoma -96.8% | UACC-62 melanoma -89.7% | LOX IMVI melanoma -84.8% | SK-MEL-28 melanoma -97%

O=C(Nc1nc2ccccc2s1)c1ccc(F)cc1
inactive: HCT-15 colon 85.5% | HT29 colon 108% | SNB-75 CNS 96.7% | SNB-19 CNS 126% | U251 CNS 99.7% | PC-3 prostate 96.6% | SK-MEL-5 melanoma 91.3% | UACC-62 melanoma 89.5% | LOX IMVI melanoma 101% | SK-MEL-28 melanoma 114%

CCCCCCCCCc1ccc(OCCOCCOCCOCCOCCOCCOCCOCCOCCO)cc1
inactive: HCT-15 colon 10.4% | HT29 colon 15.2% | SNB-75 CNS 36.6% | SNB-19 CNS 28.6% | U251 CNS 16.4% | UACC-62 melanoma 11.7% | SK-MEL-28 melanoma 34.4%
active: PC-3 prostate 9.37% | SK-MEL-5 melanoma -77.3% | LOX IMVI melanoma 7.91%

COc1cc2c(cc1OCCCN1CCN(CCCOc3cc4c(cc3OC)C(=O)N3CCC[C@H]3C=N4)CC1)C=CC(C)(C)O2
active: HCT-15 colon -98% | HT29 colon -100% | SNB-75 CNS -98.2% | SNB-19 CNS -94.6% | U251 CNS -98.5% | PC-3 prostate -75.3% | SK-MEL-5 melanoma -100% | UACC-62 melanoma 1.28% | LOX IMVI melanoma -98.6% | SK-MEL-28 melanoma -100%

Cc1ccc2c(n1)C(=O)C(Br)=C(CC(C)C)C2=O
inactive: HCT-15 colon 104% | HT29 colon 108% | SNB-75 CNS 97.3% | SNB-19 CNS 101% | U251 CNS 97.8% | PC-3 prostate 97.5% | SK-MEL-5 melanoma 98.1% | UACC-62 melanoma 93.9% | LOX IMVI melanoma 98.1% | SK-MEL-28 melanoma 105%

COc1ccc(C2=Nc3c(N)nc(N)nc3NC(c3cccc(Nc4ccnc5cc(C(F)(F)F)ccc45)c3)C2)cc1 (stereo not given)
inactive: HCT-15 colon 36.6% | HT29 colon 30.4% | SNB-75 CNS 65.6% | SNB-19 CNS 73.1% | U251 CNS 60.4% | PC-3 prostate 48.4% | SK-MEL-5 melanoma 61.4% | UACC-62 melanoma 88.9% | LOX IMVI melanoma 65.3% | SK-MEL-28 melanoma 91.5%

CCOC(=O)c1cc2c(n1Cc1cc(OC)c(OC)c(OC)c1)-c1nc(N)sc1CCC2
inactive: HCT-15 colon 35.9% | HT29 colon 19.3% | SNB-75 CNS 60.3% | SNB-19 CNS 61.3% | U251 CNS 38.9% | PC-3 prostate 26.3% | SK-MEL-5 melanoma 19.6% | UACC-62 melanoma 35.5% | LOX IMVI melanoma 48.5% | SK-MEL-28 melanoma 69.4%

NC(=O)c1c(NC(=O)c2ccc3ccccc3c2)sc2c1CCC(=O)C2
inactive: HCT-15 colon 42.1% | HT29 colon 55.2% | SNB-75 CNS 40.3% | SNB-19 CNS 46.3% | U251 CNS 22.9% | PC-3 prostate 16.6% | SK-MEL-5 melanoma 99.7% | UACC-62 melanoma 42% | LOX IMVI melanoma 37.5% | SK-MEL-28 melanoma 97.1%

Nc1c(C(=O)Nc2ccncc2)sc2nc3c(cc12)C(O)CCC3 (stereo not given)
inactive: HCT-15 colon 86.3% | HT29 colon 85.4% | SNB-75 CNS 105% | SNB-19 CNS 95.4% | U251 CNS 91.6% | PC-3 prostate 94.6% | SK-MEL-5 melanoma 92.4% | UACC-62 melanoma 80% | LOX IMVI melanoma 105% | SK-MEL-28 melanoma 85.5%

Cc1c(O)cc(-c2cnc(Nc3ccccc3)s2)c(O)c1C
inactive: HCT-15 colon 92.2% | HT29 colon 109% | SNB-75 CNS 104% | SNB-19 CNS 106% | U251 CNS 100% | PC-3 prostate 76% | SK-MEL-5 melanoma 93.4% | UACC-62 melanoma 78.1% | LOX IMVI melanoma 78.3% | SK-MEL-28 melanoma 104%

O=S(=O)(c1ccccc1)n1cc2c(c1)-c1nc(Nc3ncccn3)sc1CC2
active: SNB-75 CNS -16%
inactive: HCT-15 colon 68.7% | HT29 colon 66.2% | SNB-19 CNS 78.5% | U251 CNS 46.2% | PC-3 prostate 65.5% | SK-MEL-5 melanoma 35.4% | UACC-62 melanoma 63.6% | LOX IMVI melanoma 10.1% | SK-MEL-28 melanoma 73.9%
